Unmarked numbers belong to inactive results. Activity calls are given as the source filed them.

The nature of the assay: PSAC antagonists in infected red cells, primary screen, cell-based, P. falciparum Indochina, OD700, 2 h (AID 1155).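 Further: lysis reports solute entry through the parasite surface anion channel PSAC; channel blockers reduce lysis of infected cells.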 The following applies: P. falciparum Indochina infected erythrocytes, osmotic lysis OD700; higher = more signal, called active from +8 up or from −8 down.
Take `CC(C)Cc1ccc(CN2CC[C@@H](NC(=O)Nc3ccccc3)C2)cc1`: the z-score was 0.981. With `CC(C)C[C@@H]1NC(=O)[C@@H]2C[C@H](C(=O)NCCCCN(C)C)[C@H](c3cccc(OCCO)c3)N2C1=O`, the z-score is 0.239. Consider `CC1CC/C=C\[C@H]2OC34C=CCN(C(C)C)C(=O)[C@H]3N(CCCCCCO)C(=O)[C@@H]4C2C(=O)O1` (stereo not given in full), for which the z-score was 0.259. The result for `COc1ccc(CCNC(=O)[C@@]2(Sc3ccc(C)cc3)CC(=O)N(C3Cc4ccccc4C3)[C@@H]2c2ccc(CO)cc2)cc1` reads -0.205. As to `COc1ccc(-c2nc(-c3ccccc3)c3c(c2C)CO[Si]3(C(C)C)C(C)C)cn1`, the z-score is -0.0994. With `CCCC[C@@H]1C[C@H]1[C@@H](NC(=O)c1cccs1)c1ccc(C(F)(F)F)cc1` the figure was 0.987; with `CN1C(=O)C2C=CC(C(O)c3ccc(F)cc3)N(Nc3ccccc3)C2C1=O` (stereo not given), 1.05. The result for `OCC1CC(c2ccccc2)=NO1` (stereo not given) reads 0.623; that for `COC1OC[C@]2(C)[C@H]3C4=C(CN2C(=O)OC(C)(C)C)[C@H](C)C(CO)C(CO)C4CC[C@@H]13` (stereo not given in full), -0.0719; that for `NCCCCCCNC(=O)[C@@H]1C[C@@H]2C(=O)N[C@@H](CCCCN)C(=O)N2[C@@H]1c1cccc(OCCO)c1`, 0.289. Take `CCOC(=O)C1=C[C@@H](c2ccccc2)N(S(=O)(=O)c2ccc(C)cc2)[C@H]1c1ccccc1Cl`: the z-score was 1.16. For the compound `CCOc1cc(C(O)C2C=CC3C(=O)N(c4ccccc4)C(=O)C3N2Nc2ccc(C#N)cc2)ccc1O` (stereo not given), the z-score is 2.72. The result for `CCCCCCCCCCC(O)C1C=CC2C(=O)N(C)C(=O)C2N1NC(=O)OC(C)(C)C` (stereo not given) reads 2.45; that for `NCCCCCNC(=O)[C@@H]1C[C@@H]2C(=O)NCC(=O)N2[C@@H]1c1cccc(OCCO)c1`, 0.282; that for `[N-]=[N+]=NCc1ccccc1[C@H]1OC(c2ccc(OCCCO)cc2)=N[C@@]1(CCS(=O)(=O)c1ccccc1)C(=O)N1CCCCC1`, 9.69 (active). With `CCOC(=O)C[C@H]1[C@H](OC(=O)c2ccccc2-c2ccccc2)[C@@H](NC(=O)c2ccc(-c3ccccc3)cc2)c2cc(OCCCO)ccc2N1C(=O)c1ccc2ccccc2n1`, the z-score was -0.0352. On to `CCCCCCc1nc(C2CC2)cc2c1[Si](C(C)C)(C(C)C)OC2`, for which the z-score is -0.225. The result for `O=C1C[C@@](C(=O)NCCN2CCOCC2)(c2ccc([N+](=O)[O-])cc2)[C@@H](c2ccc(CO)cc2I)N1C1CCCCC1` reads 1.59.

Take `COC(=O)[C@@]1(Cc2ccc(OC)cc2)[C@H]2c3cc(C(=O)N4CCCC4)n(Cc4c(-c5ccccc5)noc4C)c3C[C@H]2CN1C(=O)c1ccccc1`: the z-score is 1.25. As for `CC(C)(C)N1CC=CC23O[C@@H]4C=CCCOC(=O)C4[C@H]2C(=O)N(CCO)[C@@H]3C1=O` (stereo not given in full), the z-score is 0.884. The result for `O=C1O[C@@H](c2ccccc2)[C@@H](c2ccccc2)N2[C@@H](c3ccccc3OCCO)[C@]3(C(=O)Nc4ccc(C#CCCO)cc43)[C@@H](C(=O)N3CCCCCCC3)[C@H]12` reads 0.83; that for `CO[C@]12C=C(Br)[C@@H](C[C@@H]1c1cccc(C)c1)[C@@]1(CO1)C2=O`, -0.119; that for `O=C1C2C=CC(C(O)c3ccccc3)N(Nc3ccccc3F)C2C(=O)N1c1ccccc1` (stereo not given), 1.21. The result for `CC[C@H]1C2=C3C(CC[C@H]4C(OCc5ccc(F)cc5C(F)(F)F)OC[C@](C)([C@@H]34)N(C(=O)OC(C)(C)C)C2)C(COC)C1COC` (stereo not given in full) reads -0.0681; that for `Cc1ccc(S[C@]2(C(=O)O)CC(=O)N(C3Cc4ccccc4C3)[C@@H]2c2ccc(CO)cc2)cc1`, -0.273.

On to `COc1ccc(NC(=O)O[C@H]2[C@H](OC(=O)Nc3ccccc3)[C@@H](OC(=O)Nc3ccccc3)[C@@H](OC)O[C@@H]2CO)cc1`, for which the z-score was 0.463. With `CCCC[C@@H]1C[C@H]1[C@@H](NC(=O)Cc1ccccc1)c1ccc(-c2ccccc2)cc1` the figure was 0.283; with `N#Cc1ccc(NN2C(C(O)c3ccc(F)cc3)C=CC3C(=O)N(c4ccccc4)C(=O)C32)cc1` (stereo not given), 1.4.

Take `[N-]=[N+]=NCc1ccccc1C[C@]1(C(N)=O)N=C(c2ccc(OCCCO)cc2)O[C@H]1c1ccccc1`: the z-score is 3.55. With `COCCCNC(=O)[C@@]1(Cc2ccccc2N=[N+]=[N-])N=C(c2ccc(OCCCO)cc2)O[C@H]1c1ccccc1`, the z-score was 4.21.

In the case of `CN(C)CCCNC(=O)[C@@H]1c2ccccc2C(=O)N(Cc2ccccc2Cl)[C@H]1c1ccc(CO)cc1`, the z-score was 0.603. With `C=C(/C(=C/C[C@H](OC(=O)c1ccncc1)c1ccc(CO)o1)c1cc(C(=O)OC)ccc1OC)C(C)C` the figure was 0.365. The result for `C=CCC(OC(C)=O)[C@@H]1[C@@H](N(Cc2ccc(-c3cccc(C(F)(F)F)c3)o2)C(=O)c2ccc(-c3ccccc3)cc2)c2cc(OCCCO)ccc2N1C(=O)c1ccc2ccccc2n1` (stereo not given in full) reads -0.262. `CCCCN1CC=CC23O[C@@H]4/C=C\CCC(C)OC(=O)C4[C@H]2C(=O)N(C(CO)C(C)C)[C@@H]3C1=O` (stereo not given in full): the z-score is -0.361. Take `[N-]=[N+]=Nc1ccccc1[C@H]1OC(c2ccc(OCCCO)cc2)=N[C@@]1(Cc1ccccc1)C(=O)N1CCCCC1`: the z-score is 27.9 (active).

Source of the values: PubChem BioAssay.
